High-throughput results deposited in PubChem BioAssay by several laboratories.
The list is not random: actives were taken first. Their share in the collection is about 32%.
CYP2C9 inhib – inhibitors of human CYP2C9; P11712; CYP2C9 Supersomes, luciferin-H conversion, luminescence; inhibition, % at 5 µM; actives 20% (n = 96,000); AID 777;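 active = blocking of liver enzyme CYP2C9 beyond about 50% at 5 µM, limit read from the data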
CYP2C19 inh – human CYP2C19 inhibition | P33261 | CYP2C19 Supersomes, luciferin-H EGE luminescence, 30 min | inhibition, % at 5 µM | actives 21% (n = 96,000);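 active = CYP2C19 inhibition above a set limit at 5 µM in the primary screen, cut at about 50% in these data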;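 also: plate controls were negative control wells for no effect and 2.5 mM tranylcypromine positive control for full effect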
Target sequence (P33261 whole entry, looked up): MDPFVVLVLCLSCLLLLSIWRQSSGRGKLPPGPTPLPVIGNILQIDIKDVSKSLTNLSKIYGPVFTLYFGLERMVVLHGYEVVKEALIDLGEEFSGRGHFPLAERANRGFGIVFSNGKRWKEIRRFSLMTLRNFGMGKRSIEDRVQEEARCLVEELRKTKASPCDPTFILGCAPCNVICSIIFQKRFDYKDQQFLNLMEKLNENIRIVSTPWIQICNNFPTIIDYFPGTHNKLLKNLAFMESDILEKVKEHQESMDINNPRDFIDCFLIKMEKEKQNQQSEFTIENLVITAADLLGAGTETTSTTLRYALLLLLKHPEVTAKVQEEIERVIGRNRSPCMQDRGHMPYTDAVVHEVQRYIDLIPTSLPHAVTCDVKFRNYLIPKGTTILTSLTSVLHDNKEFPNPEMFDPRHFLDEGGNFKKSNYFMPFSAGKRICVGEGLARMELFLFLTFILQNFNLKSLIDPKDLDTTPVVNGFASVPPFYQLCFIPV
PostGolgi ctrl – yeast control strain growth, post-Golgi counter-screen; efflux-deficient yeast background strain, growth absorbance A615, 16 h; inhibition, % at 10 µM; actives 5% (n = 98,000)
CYP2C9 activ – CYP2C9 (human) activation; P11712; recombinant CYP2C9, luciferin-H conversion, luminescence; hits give high values; factor 1 = untreated enzyme, 0 = blocked; activation factor at 5 µM; actives 1.4% (n = 96,000); AID 1024;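 active = activation factor of 2 or more for CYP2C9 at a 5 µM dose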;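 also: 0 = sulfaphenazole-blocked wells and 1 = vehicle-only wells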
CYP2C19 activ – activators of human cytochrome P450 2C19; P33261; recombinant CYP2C19, luciferin-H EGE luminescence; hits give high values; 0 = fully inhibited enzyme, 1 = untreated enzyme; activation factor at 5 µM; 96,000 tested, under 10 active;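 active = activation factor of at least 2 at 5 µM in the primary screen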;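 also: 0 = wells with 2.5 mM tranylcypromine and 1 = vehicle-only wells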
PostGolgi yeast – growth inhibition of a yeast mutant, post-Golgi transport screen; post-Golgi transport phenotypic cell assay; inhibition, % at 10 µM; actives 0.9% (n = 98,000); AID 739;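 also: yeast cells grown in 1536-well plates; yeast grown about 18 h at 30C before absorbance read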
* marks the source's active call; other numbers are inactive results; / = no result given. Rule as the data show it, unless noted: active = inhibition above about 30%; inactive = the rest.

SMILES | CYP2C9 inhib | CYP2C19 inh | PostGolgi ctrl | CYP2C9 activ | CYP2C19 activ | PostGolgi yeast
Cc1ccc(S(=O)(=O)N2CCCCC2C(=O)N2CCN(C)CC2)cc1 (stereo not given) | 18 | 1 | 7 | 0.8 | 1 | 5
C=CCC1(O)C(=O)Nc2ccccc21 (stereo not given) | -4 | 8 | 3 | 1 | 0.9 | -3
COc1ccc(Cl)cc1-c1n[nH]c(=S)n1C1CCCCC1 | 14 | 80* | 18 | 0.9 | 0.2 | -1
Cc1cc(C)cc(N(CC(=O)NCc2ccco2)C(=O)CCC(=O)Nc2ccccn2)c1 | 24 | 61* | 2 | 0.8 | 0.4 | 2
CC1CN(CC(=O)N2CCc3[nH]c4ccccc4c3C2)CC(C)O1 (stereo not given) | 11 | 26 | 7 | 0.9 | 0.7 | 1
CCOC(=O)c1cc(C(=O)OCC)c2ccccn2c1=O | 14 | 3 | 2 | 0.9 | 1 | -1
Cc1ccc(S(=O)(=O)N2CCC(C(=O)OC(C)C(=O)NCc3ccc4c(c3)OCO4)CC2)cc1 (stereo not given) | -44 | 73* | 2 | 1.4 | 0.3 | 0
Cc1ccc(SCC(=O)O/N=C(\N)c2ccc([N+](=O)[O-])cc2)cc1 | -2 | 7 | 16 | 1 | 0.9 | 1
COC(=O)CC1=NC(=O)CS1 | -14 | -21 | 6 | 1.1 | 1.2 | 2
CN(C)CCCNCCCNC(=O)/C(=N\O)c1ccccn1 | / | / | 1 | / | / | 2
Cc1ccc(C)n1-n1c(C)nc2scc(-c3cccs3)c2c1=O | 71* | 79* | -2 | 0.3 | 0.2 | 5
COC(=O)c1ccc(N2CCOCC2)c(NC(=O)Nc2cccc(OC)c2)c1 | 71* | 24 | / | 0.3 | 0.8 | -4
O=C(CC1CCCC1)OCn1nnc2ccccc2c1=O | 17 | 23 | 3 | 0.8 | 0.8 | 9
CC(CCc1ccccc1)NC(=O)C1CCCN(c2nnc(-n3cccc3)s2)C1 (stereo not given) | / | / | 6 | / | / | 6
CCOC(=O)CN(C(=O)CSc1nnc2c(n1)[nH]c1ccc(OC)cc12)c1ccc(F)cc1 | 34 | 20 | 2 | 0.7 | 0.8 | 4
OC(COc1ccc2ccccc2c1Br)Cn1cnc(-c2ccccc2)c1 (stereo not given) | 28 | 5 | 53* | 0.7 | 0.9 | 27
N#Cc1c(SCc2ccccc2)sc(C(=O)c2ccccc2)c1N | 24 | 7 | 0 | 0.8 | 0.9 | -4
O=C(Cn1ncc2c(=O)oc3ccccc3c21)N1CCN(c2ccccn2)CC1 | 4 | -5 | 12 | 1 | 1.1 | 35*
O=C(NCCCN1CCN(c2cccc(Cl)c2)CC1)c1nc(-c2ccncc2)no1 | 87* | 70* | 11 | 0.1 | 0.3 | -1
Cc1ccc(C(=O)CSc2nc(C)cc(=O)[nH]2)cc1 | 32 | 12 | 9 | 0.7 | 0.9 | 4
CN(Cc1nc(-c2ccncc2)no1)S(=O)(=O)c1ccccc1 | 72* | 99* | 3 | 0.3 | 0 | 3
Cc1c(C(=O)OC2CCCC2)[nH]c2c1C(=O)CC(c1ccco1)C2 (stereo not given) | 52* | 22 | -1 | 0.5 | 0.8 | -3
Cc1cc(S(=O)(=O)Nc2c(C(=O)O)[nH]c3ccccc23)ccc1F | 79* | 92* | -3 | 0.2 | 0.1 | 2
O=S(=O)(NCc1ccc2c(c1)OCO2)c1cccc2cccnc12 | -170 | 64* | 3 | 2.7* | 0.4 | 5
C=CCNC(=O)c1onc(CSc2cccc(C)c2)c1C(=O)O | 65* | 12 | 22 | 0.3 | 0.9 | -6
SMILES | CYP2C9 inhib | CYP2C19 inh | PostGolgi ctrl | CYP2C9 activ | CYP2C19 activ | PostGolgi yeast
CCn1c(=NC(=O)CN2C(=O)CCC2=O)sc2c(C)cc(C)cc21 | -76 | 17 | 9 | 1.8 | 0.8 | -4
Cc1ccc2nc(/C(C#N)=C/c3cn[nH]c3-c3ccc(F)cc3)[nH]c2c1 | 42 | 37 | 10 | 0.6 | 0.6 | -3
Cc1cc(C)c2oc(=O)cc(CN3CCN(Cc4ccc5c(c4)OCO5)CC3)c2c1 | 9 | 31 | 11 | 0.9 | 0.7 | 4
Cc1ccccc1OCCn1nc(C(=O)O)c2ccccc2c1=O | 47 | 54* | 18 | 0.5 | 0.5 | 5
COc1ccc(OCCOCCN2CCc3ccccc3C2)cc1 | 7 | 59* | -8 | 0.9 | 0.4 | -7
Cc1c(C(=O)O)oc2ccc(S(=O)(=O)NCc3ccc4c(c3)OCO4)cc12 | 36 | -13 | 17 | 0.6 | 1.1 | 14
Cc1ccc(C)c(-c2nc3ccc(N)cc3[nH]2)c1 | 17 | 47 | 10 | 0.8 | 0.5 | 1
Cc1ccc(S(=O)(=O)CCc2nnc(NC(=O)C3CCCO3)s2)cc1 (stereo not given) | 5 | 19 | -2 | 0.9 | 0.8 | 1
COc1cc(NC(=O)Nc2ccccc2OC)c(OC)cc1NC(=O)CN1CCCCC1 | 14 | -4 | -5 | 0.9 | 1 | -6
Cc1nc(-c2ccccn2)sc1C(=O)Nc1ccc(F)cc1 | -114 | 10 | 6 | 2.1* | 0.9 | 4
COC(=O)c1cccc(NC(=S)NCCC2=CCCCC2)c1 | 50 | 40 | 17 | 0.5 | 0.6 | -2
COC(=O)c1nn(-c2ccccc2)c(=O)cc1Oc1ccccc1 | 6 | 11 | 1 | 0.9 | 0.9 | 12
COc1cccc(-c2nn(-c3ccccc3)cc2/C=C\C(=O)c2cccs2)c1 | 58* | 33 | 9 | 0.4 | 0.7 | 0
O=C(Cn1cnc2c(cnn2-c2ccccc2Cl)c1=O)N1CCc2ccccc21 | -5 | -5 | 7 | 1.1 | 1 | -5
CCOC(=O)Nc1ccc(S(=O)(=O)Nc2nc(C)cc(C)n2)cc1 | -23 | -3 | 2 | 1.2 | 1 | -5
NC1=NC(c2ccc(Br)cc2)n2c(nc3ccccc32)N1 (stereo not given) | 38 | 94* | 9 | 0.6 | 0.1 | 1
Nc1nonc1-c1nc2ccccc2n1Cc1ccc(F)cc1Cl | 12 | 25 | 11 | 0.9 | 0.8 | 4
COC(=O)c1ccccc1NC(=O)Cn1cc(Br)cn1 | 0 | 60* | 8 | 1 | 0.4 | -5
O=C(CSc1nnc2ccccn12)NCc1cccs1 | 7 | 16 | -5 | 0.9 | 0.8 | 4
Cc1ccc(S(=O)(=O)N2CCN(Cc3nc4ccccc4n3C)CC2)cc1 | 18 | 8 | 9 | 0.8 | 0.9 | -5
CCOC(=O)c1c(-c2ccc(C)o2)csc1NC(=S)NC(=O)c1ccccc1Br | 71* | 25 | 11 | 0.3 | 0.8 | 5
CC1CCN(CCCn2c(=S)[nH]c3ccc(N4CCOCC4)cc3c2=O)CC1 | 14 | -14 | 0 | 0.9 | 1.1 | 2
O=C1C(=O)N(Cc2cccnc2)C(c2ccccn2)/C1=C(/O)c1ccccc1 (stereo not given) | 76* | 5 | 0 | 0.2 | 1 | -2
O=C(O)C1C2CCC(O2)C1C(=O)Nc1cnn(Cc2ccccc2)c1 (stereo not given) | 20 | 83* | 8 | 0.8 | 0.2 | -5
COC(=O)CN(C#N)c1nc(OC)nc(N(C)C)n1 | -15 | 14 | 3 | 1.2 | 0.9 | 5
